Among the data in PubChem BioAssay (NCATS) are activity, negative = inhibition values, retold here.

Inconclusive results are not listed. The source made the active and inactive calls. Calls follow the shape of the dose curve; as a rule, active = well fitted inhibition curve with a large enough effect; inconclusive = small, poorly fitted or top-dose-only effect; inactive = flat fitted curve, though single readings scatter.

Chain of Lysine-specific demethylase 5B (Homo sapiens) (Q9UGL1 whole entry, looked up): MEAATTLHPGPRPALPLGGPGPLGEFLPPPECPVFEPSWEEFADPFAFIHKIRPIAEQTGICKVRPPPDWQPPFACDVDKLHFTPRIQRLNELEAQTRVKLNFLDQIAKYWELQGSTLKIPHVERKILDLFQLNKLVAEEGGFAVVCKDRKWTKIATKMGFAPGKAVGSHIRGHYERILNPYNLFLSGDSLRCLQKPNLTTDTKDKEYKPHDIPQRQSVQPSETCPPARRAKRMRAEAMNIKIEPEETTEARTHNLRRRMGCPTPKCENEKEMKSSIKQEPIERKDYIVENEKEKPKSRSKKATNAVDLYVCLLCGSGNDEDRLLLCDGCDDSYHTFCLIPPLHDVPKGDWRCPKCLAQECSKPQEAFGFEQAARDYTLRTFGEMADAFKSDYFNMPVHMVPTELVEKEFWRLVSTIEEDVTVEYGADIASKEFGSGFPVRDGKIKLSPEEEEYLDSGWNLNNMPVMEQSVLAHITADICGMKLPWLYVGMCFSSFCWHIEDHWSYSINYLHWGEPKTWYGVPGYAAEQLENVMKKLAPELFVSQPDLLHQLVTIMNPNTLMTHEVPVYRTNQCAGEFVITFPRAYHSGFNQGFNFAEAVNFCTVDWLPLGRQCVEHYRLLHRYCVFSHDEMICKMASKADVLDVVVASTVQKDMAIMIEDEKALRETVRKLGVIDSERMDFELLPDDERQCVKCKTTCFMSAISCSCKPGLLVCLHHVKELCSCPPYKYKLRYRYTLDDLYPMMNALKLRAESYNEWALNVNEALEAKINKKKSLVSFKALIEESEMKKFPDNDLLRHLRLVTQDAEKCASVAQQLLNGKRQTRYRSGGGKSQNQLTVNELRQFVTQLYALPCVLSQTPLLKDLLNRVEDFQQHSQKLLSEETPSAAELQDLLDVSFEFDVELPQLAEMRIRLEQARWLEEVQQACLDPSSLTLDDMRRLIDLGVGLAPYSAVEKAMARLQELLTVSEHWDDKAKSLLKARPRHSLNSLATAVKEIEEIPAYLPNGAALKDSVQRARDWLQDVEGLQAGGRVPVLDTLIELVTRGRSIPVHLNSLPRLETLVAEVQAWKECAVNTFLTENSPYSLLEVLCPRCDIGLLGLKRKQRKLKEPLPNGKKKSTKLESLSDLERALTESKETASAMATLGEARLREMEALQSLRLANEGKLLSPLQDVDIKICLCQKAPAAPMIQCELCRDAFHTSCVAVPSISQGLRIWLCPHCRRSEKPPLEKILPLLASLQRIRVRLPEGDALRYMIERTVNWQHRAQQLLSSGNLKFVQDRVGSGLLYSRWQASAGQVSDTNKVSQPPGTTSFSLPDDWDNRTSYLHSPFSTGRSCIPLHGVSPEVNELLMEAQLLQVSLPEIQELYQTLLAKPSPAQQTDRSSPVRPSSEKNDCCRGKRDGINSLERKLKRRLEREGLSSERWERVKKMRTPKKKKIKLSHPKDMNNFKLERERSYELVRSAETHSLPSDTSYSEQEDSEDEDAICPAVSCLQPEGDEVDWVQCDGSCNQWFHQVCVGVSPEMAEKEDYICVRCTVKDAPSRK

This test has as its target Lysine-specific demethylase 5B (Homo sapiens) (UniProt Q9UGL1). Briefly: Optimization screen for KDM5B Histone Demethylases FDH coupled qHTS against the LOPAC library (AID 1347166). Also: 0% is about no effect. The settings on record: KDM5B demethylation, FDH-coupled NADH fluorescence (FDH is formaldehyde dehydrogenase); at 57.5 µM (top of the series). The procedure, abridged: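 KDM5BDeltaAP (200nM final) in 50mM HEPES pH 7.5, 0.01% Tween-20 was preincubated with compound for 10 min at room temperature. A substrate mix of 12.5uM H3K4Me3, 25uM a-ketoglutarate, ascorbate, Fe2+, NAD+ and formaldehyde dehydrogenase was then added. NADH fluorescence (340/450 nm) was read initially and after 30 min.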
Turning to `NC1(C(=O)O)CC1`, the activity, negative = inhibition was -7.89% (inactive). Regarding `CN1CCc2cc(Cl)c(O)cc2[C@@H](c2ccccc2)C1`, the activity, negative = inhibition was -3.21% (inactive).

In the case of `O=C(O)[C@H]1NCCC[C@H]1C(=O)O`, the activity, negative = inhibition was -4.16% (inactive). For `CNc1ncnc2c1ncn2[C@H]1C[C@H](OP(=O)(O)O)[C@@H](COP(=O)(O)O)O1`, the activity, negative = inhibition is -15.5% (inactive). Consider `CC[n+]1c(/C=C/C=C2/N(C)c3ccccc3C2(C)C)sc2ccccc21`, for which the activity, negative = inhibition was -25% (inactive).

Turning to `Cn1c(=O)[nH]c2ncn(C)c2c1=O`, the activity, negative = inhibition is -3.98% (inactive). For the compound `O=C(O)c1cccnc1C(=O)O`, the activity, negative = inhibition is 6.25% (inactive). With `Oc1ccc(Cn2cc[nH]c2=S)cc1`, the activity, negative = inhibition was -15.9% (inactive).

Regarding `NC(N)=NC(N)=Nc1cccc(Cl)c1`, the activity, negative = inhibition was -3.11% (inactive).

Take `Cc1ccc([N+](=O)[O-])cc1S(=O)(=O)N(C)C`: the activity, negative = inhibition is -0.674% (inactive).

Regarding `COC(=O)C1=C(C)NC(C)=C([N+](=O)[O-])C1c1ccccc1C(F)(F)F` (stereo not given), the activity, negative = inhibition is -5.36% (inactive). The value for `NCCS(=O)O` was -4.01% (inactive); that for `CC(=O)/C(C)=N/O` was -0.876% (inactive).

Consider `NC(N)=NC(N)=Nc1ccccc1`, for which the activity, negative = inhibition is -3.27% (inactive). For the compound `CCCCCCCCCCCCCCCCCCOC[C@H](COP(=O)([O-])OCC[N+](C)(C)C)OC`, the activity, negative = inhibition was 1.42% (inactive).

On to `CCCCCCCCCC[Si](C)(C)CCC(=O)NC(Cc1ccc(C)cc1)c1ccccc1` (stereo not given), for which the activity, negative = inhibition is -3.59% (inactive). The value for `CN(C)CCCc1cc(C(=O)Nc2ccc(-c3ccncc3)cc2)ccc1O` was -5.29% (inactive); that for `c1ccc(CN2CCC3(CCCc4ccccc43)CC2)cc1` was -0.246% (inactive). Regarding `O=c1onc2n1-c1cc(Br)ccc1OC2`, the activity, negative = inhibition is -6.75% (inactive).

With `C=C(C)C1CC=C(C(=O)O)CC1` (stereo not given), the activity, negative = inhibition is 1.54% (inactive). With `COC(=O)C(N)Cc1ccc(Cl)cc1` (stereo not given), the activity, negative = inhibition is -3.16% (inactive). As for `COc1cc(C(O)CO)ccc1O` (stereo not given), the activity, negative = inhibition was -5.15% (inactive). For `CCN(CC)CCOC(=O)c1cc(Cl)c(N)cc1OC` the value was -9.27% (inactive). For `CC1CCN(CC[C@H]2CCCN2S(=O)(=O)c2cccc(O)c2)CC1` the value was 1.65% (inactive); for `NCCNS(=O)(=O)c1cccc2c(Cl)cccc12`, -9.52% (inactive). Turning to `COC1(C2=NCCN2)COc2ccccc2O1` (stereo not given), the activity, negative = inhibition is -3.68% (inactive). For `N=C(N)c1ccc(N)cc1`, the activity, negative = inhibition was -6.1% (inactive). The value for `NCCC1CCCC(CCN)N1` (stereo not given) was -5.63% (inactive); that for `CC1=C(/C=C/C(C)=C/C=C/C(C)=C\C(=O)O)C(C)(C)CCC1` was -15.4% (inactive); that for `CC(N)(C(=O)O)c1ccc(C(=O)O)cc1` (stereo not given) was -6.58% (inactive).

`CCCCCCCCCCCCCCSCC(=O)O`: the activity, negative = inhibition is -24.4% (inactive). On to `CSC(=N)N`, for which the activity, negative = inhibition is -3.96% (inactive). Turning to `N[C@@H](CCCC(=O)O)C(=O)O`, the activity, negative = inhibition is -3.82% (inactive).

Turning to `COc1ccccc1N1CCN(CCCCN2C(=O)c3ccccc3C2=O)CC1`, the activity, negative = inhibition is -4.4% (inactive). Regarding `COc1cc(C(O)C(=O)O)ccc1O` (stereo not given), the activity, negative = inhibition is -6.83% (inactive).
